Values joined by “and” are separate entries in the source; they are usually repeats but may differ in a detail not shown here. Equal values may be shown once. Active and inactive are the calls of the source.
What was measured:
[1] = test system: Plasmodium falciparum Sir2 (PF13_0152, Sir2A); experiment: pfSir2 binders on small-molecule microarrays, primary screen, biochemical, small-molecule microarray, 635 nm fluorescence (AID 1098); details: small-molecule microarray binding, fluorescence 635 nm; higher = more signal;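 note: score merges spot fluorescence intensity with its signal-to-noise ratio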
[2] = small-molecule microarray binders of probe aDKK1, primary screen, biochemical, biotinylated probe, 635/667 nm fluorescence (AID 1099); details: higher = more signal;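 note: score merges 667nm spot fluorescence with signal to noise across triplicate slides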
[3] = small-molecule microarray binders of probe aCHRDL2, primary screen, biochemical, biotinylated probe, 635/667 nm fluorescence (AID 1100); details: higher = more signal
[4] = splicing luciferase reporter signal modulators, primary screen, spliceosome inhibition project, cell-based, HEK293, splice +/- reporter (AID 1101); details: luminescence, 24 h, higher = more signal, called active from +8 up or from −8 down;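 note: HEK293 cells carrying a splicing-competent luciferase reporter gene; test concentration not given here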
[5] = biological target: Fibroblast growth factor 10 (Homo sapiens) (UniProt O15520); experiment: FGF10 binders on small-molecule microarrays, primary screen, biochemical, small-molecule microarray, 635 nm fluorescence (AID 1102); details: FGF10 binding, fluorescence 635 nm, higher = more signal
[6] = test system: glycogen synthase kinase-3 (GSK3A per assay name; protocol says GSK3B); experiment: GSK3 binders on small-molecule microarrays, primary screen, biochemical, small-molecule microarray, 635 nm fluorescence, GSK3A (AID 1103); details: small-molecule microarray binding, fluorescence 635 nm; higher = more signal; note: the record names both GSK3A and GSK3B
[7] = biological target: Epidermal growth factor receptor (Homo sapiens) (UniProt P00533); experiment: EGFR binders on small-molecule microarrays, primary screen, biochemical, small-molecule microarray, 635 nm fluorescence (AID 1104); details: EGFR binding, higher = more signal;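 note: score merges 667 nm emission intensity with spot signal to noise over triplicate slides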
[8] = biological target: Follistatin-related protein 3 (Homo sapiens) (UniProt O95633); experiment: FSTL3 binders on small-molecule microarrays, primary screen, biochemical, small-molecule microarray, 635 nm fluorescence (AID 1105); details: FSTL3 binding, higher = more signal;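 note: score merges emission near 667 nm and signal to noise per printed spot across three slides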
[9] = biological target: Dickkopf-related protein 1 (Homo sapiens) (UniProt O94907); experiment: DKK1 binders on small-molecule microarrays, primary screen, biochemical, small-molecule microarray, 635 nm fluorescence scan (AID 1106); details: DKK1 binding, higher = more signal;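 note: score merges emission near 667 nm with signal to noise over three replicate slides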
[10] = test system: Inhibin beta A chain (activin A); experiment: INHBA (activin A) binders on microarrays, primary screen, biochemical, small-molecule microarray, 635 nm fluorescence scan (AID 1107); details: small-molecule microarray binding, higher = more signal;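 note: mouse activin A protein probed at 4.33 µg/mL on printed slides; score merges bound-protein fluorescence near 667 nm with spot signal-to-noise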
[11] = test system: Human papillomavirus type 1a protein E7 (residues 44-93); experiment: HPV1a E7 fragment binders on microarrays, primary screen, biochemical, small-molecule microarray, residues 44-93, 635 nm fluorescence (AID 1108); details: small-molecule microarray binding, fluorescence 635 nm; higher = more signal;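 note: E7 fragment applied at 1 µg/mL in TBST for 1 h at 4 C; score combines spot fluorescence with its signal to noise ratio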
[12] = modulators of HCV replicon luciferase signal, primary screen, HCV replication inhibitor project, Huh7 cells, luciferase reporter (AID 1109); details: 48 h, higher = more signal;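 note: huh7 hepatoma cells harbouring a luciferase neomycin HCV replicon reporter; luciferase luminescence as measure of HCV replicon replication; test concentration not given here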
[13] = biological target: Left-right determination factor 2 (Homo sapiens) (UniProt O00292); experiment: LEFTY2 binders on small-molecule microarrays, primary screen, biochemical, small-molecule microarray, 635 nm fluorescence scan (AID 1110); details: LEFTY2 binding, higher = more signal
[14] = biological target: Calmodulin-1 (Homo sapiens) (UniProt P0DP23); experiment: CALM1 binders on microarrays, EGTA buffer, profiling panel, biochemical, small-molecule microarray, Cy5-labelled CALM1 (AID 1111); details: Cy5-CALM1 binding fluorescence, higher = more signal;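 note: labelled calmodulin applied in Tris saline Tween buffer holding calcium plus EGTA and DTT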
[15] = biological target: Calmodulin-1 (Homo sapiens) (UniProt P0DP23); experiment: calcium-bound CALM1 binders on microarrays, profiling panel, artefact control for SMM control-protein annotation, biochemical, small-molecule microarray, Cy5-labelled CALM1, plus calcium (AID 1112); details: Cy5-CALM1 binding fluorescence, higher = more signal;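 note: score merges spot fluorescence with signal to noise from triplicate slides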
[16] = small-molecule microarray binders of probe aWnt5a, primary screen, biochemical, biotinylated probe, 635/667 nm fluorescence (AID 1113); details: higher = more signal;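 note: score merges 667 nm fluorescence intensity with signal-to-noise per printed feature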
[17] = small-molecule microarray binders of probe aShh, primary screen, biochemical, biotinylated probe, 635/667 nm fluorescence (AID 1114); details: higher = more signal;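 note: probe is biotin-labelled aShh protein from a stem cell growth factor screen; measures binding of labelled protein to compounds printed on the slide; score merges feature fluorescence at 667 nm with signal-to-noise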
[18] = small-molecule microarray binders of probe aNog, primary screen, biochemical, biotinylated probe, 635/667 nm fluorescence (AID 1115); details: higher = more signal;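 note: probe is biotinylated aNog protein used at 0.15 µg/mL for 1 h at 4 C; z-score combines 667 nm fluorescence of each spot with its signal to noise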
[19] = biological target: Torsin-1A-interacting protein 1 (Homo sapiens) (UniProt Q5JTV8); experiment: LAP1 binders from COS7 cell lysate, primary screen, small-molecule microarray, 635/667 nm fluorescence (AID 1116); details: COS7-hLAP1 lysate binding, 635 nm fluorescence, higher = more signal
[20] = biological target: Alpha-bungarotoxin (Bungarus multicinctus) (UniProt P60615); experiment: alpha-bungarotoxin binders on microarray, profiling panel, artefact control for SMM control protein annotation, biochemical, small-molecule microarray, Alexa647 label, 635/667 nm fluorescence (AID 1117); details: alpha-BTX-A647 binding fluorescence, higher = more signal
Sequence of Alpha-bungarotoxin (Bungarus multicinctus) (P60615 whole entry, looked up): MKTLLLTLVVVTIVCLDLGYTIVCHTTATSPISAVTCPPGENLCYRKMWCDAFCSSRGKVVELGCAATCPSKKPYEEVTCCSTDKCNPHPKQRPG

Sequence of Epidermal growth factor receptor (Homo sapiens) (P00533 whole entry, looked up): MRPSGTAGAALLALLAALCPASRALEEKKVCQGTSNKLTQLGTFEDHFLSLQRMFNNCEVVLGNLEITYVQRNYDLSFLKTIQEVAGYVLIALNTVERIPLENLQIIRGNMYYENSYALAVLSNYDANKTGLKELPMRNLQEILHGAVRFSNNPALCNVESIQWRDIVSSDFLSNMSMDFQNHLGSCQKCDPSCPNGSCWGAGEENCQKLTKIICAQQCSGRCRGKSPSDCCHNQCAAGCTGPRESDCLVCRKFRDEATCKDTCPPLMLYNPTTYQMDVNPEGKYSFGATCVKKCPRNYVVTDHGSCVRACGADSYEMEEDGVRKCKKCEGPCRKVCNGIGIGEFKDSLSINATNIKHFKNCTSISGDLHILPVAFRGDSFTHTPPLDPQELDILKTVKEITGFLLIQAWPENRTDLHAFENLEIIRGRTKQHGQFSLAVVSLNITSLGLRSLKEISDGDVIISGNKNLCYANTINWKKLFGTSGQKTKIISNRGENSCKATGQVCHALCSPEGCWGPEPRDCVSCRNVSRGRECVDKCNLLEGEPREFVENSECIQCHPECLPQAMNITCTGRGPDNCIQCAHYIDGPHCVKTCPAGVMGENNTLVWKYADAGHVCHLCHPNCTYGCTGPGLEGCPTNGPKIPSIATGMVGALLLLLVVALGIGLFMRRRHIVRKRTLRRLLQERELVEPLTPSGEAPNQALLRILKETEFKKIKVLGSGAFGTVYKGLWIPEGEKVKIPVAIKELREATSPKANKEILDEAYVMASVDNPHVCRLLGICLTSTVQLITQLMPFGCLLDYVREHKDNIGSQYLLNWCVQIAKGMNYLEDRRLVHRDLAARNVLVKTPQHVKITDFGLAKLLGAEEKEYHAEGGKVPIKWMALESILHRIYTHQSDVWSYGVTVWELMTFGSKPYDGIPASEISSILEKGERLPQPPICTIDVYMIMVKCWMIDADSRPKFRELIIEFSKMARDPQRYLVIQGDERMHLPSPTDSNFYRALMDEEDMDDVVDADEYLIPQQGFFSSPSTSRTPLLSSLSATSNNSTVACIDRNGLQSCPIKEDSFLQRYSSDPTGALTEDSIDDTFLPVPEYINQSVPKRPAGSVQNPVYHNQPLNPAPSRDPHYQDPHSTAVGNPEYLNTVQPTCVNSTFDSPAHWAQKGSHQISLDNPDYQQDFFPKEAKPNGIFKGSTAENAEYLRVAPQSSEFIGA
Sequence of Left-right determination factor 2 (Homo sapiens) (O00292 whole entry, looked up): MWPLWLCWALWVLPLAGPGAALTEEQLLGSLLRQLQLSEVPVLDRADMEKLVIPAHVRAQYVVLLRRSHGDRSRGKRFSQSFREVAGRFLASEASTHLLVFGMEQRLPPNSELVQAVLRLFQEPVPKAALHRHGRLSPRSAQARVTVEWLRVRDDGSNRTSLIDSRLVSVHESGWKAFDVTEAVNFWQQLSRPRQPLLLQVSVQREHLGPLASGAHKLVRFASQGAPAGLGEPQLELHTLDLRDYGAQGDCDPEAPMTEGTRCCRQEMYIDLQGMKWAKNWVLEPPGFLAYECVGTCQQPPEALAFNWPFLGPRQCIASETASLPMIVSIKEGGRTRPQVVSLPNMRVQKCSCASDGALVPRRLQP
Sequence of Torsin-1A-interacting protein 1 (Homo sapiens) (Q5JTV8 whole entry, looked up): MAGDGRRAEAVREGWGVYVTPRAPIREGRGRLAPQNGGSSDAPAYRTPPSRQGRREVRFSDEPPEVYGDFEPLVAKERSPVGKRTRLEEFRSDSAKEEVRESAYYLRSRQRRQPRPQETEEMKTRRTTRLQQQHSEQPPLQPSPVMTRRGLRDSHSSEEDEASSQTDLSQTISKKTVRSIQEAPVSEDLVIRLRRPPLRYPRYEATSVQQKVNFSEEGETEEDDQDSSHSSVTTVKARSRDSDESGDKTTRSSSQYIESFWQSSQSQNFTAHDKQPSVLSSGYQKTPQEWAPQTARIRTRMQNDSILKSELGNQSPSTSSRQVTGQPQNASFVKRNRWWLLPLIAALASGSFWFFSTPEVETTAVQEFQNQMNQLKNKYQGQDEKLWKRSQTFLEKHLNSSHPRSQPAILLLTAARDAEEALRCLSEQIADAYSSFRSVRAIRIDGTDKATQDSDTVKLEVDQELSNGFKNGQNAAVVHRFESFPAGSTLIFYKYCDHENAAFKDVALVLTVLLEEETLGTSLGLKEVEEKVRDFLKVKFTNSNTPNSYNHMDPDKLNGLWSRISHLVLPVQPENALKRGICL
Sequence of Follistatin-related protein 3 (Homo sapiens) (O95633 whole entry, looked up): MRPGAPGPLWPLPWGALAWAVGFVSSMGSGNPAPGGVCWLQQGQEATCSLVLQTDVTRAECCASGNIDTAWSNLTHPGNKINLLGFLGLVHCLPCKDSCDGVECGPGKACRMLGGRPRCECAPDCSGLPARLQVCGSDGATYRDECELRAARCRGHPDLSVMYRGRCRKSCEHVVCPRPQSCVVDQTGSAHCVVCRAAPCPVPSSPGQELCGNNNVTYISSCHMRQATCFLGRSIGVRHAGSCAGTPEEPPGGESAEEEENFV
Sequence of Fibroblast growth factor 10 (Homo sapiens) (O15520 whole entry, looked up): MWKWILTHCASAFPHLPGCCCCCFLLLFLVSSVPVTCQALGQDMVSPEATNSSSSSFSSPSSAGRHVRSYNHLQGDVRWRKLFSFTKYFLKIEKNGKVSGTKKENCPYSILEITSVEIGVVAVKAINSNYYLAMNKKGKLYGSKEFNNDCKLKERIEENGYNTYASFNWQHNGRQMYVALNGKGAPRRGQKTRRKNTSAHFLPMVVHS
Sequence of Dickkopf-related protein 1 (Homo sapiens) (O94907 whole entry, looked up): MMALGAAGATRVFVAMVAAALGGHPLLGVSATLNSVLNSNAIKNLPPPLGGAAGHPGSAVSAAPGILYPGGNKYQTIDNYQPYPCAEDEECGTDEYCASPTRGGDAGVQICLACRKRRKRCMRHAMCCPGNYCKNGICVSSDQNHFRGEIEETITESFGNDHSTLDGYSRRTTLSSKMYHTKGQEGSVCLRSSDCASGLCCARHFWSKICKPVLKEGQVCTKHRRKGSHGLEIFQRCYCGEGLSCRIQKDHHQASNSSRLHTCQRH

Row | SMILES | composite z-score [1] | composite z-score [2] | composite z-score [3] | z-score [4] | composite z-score [5] | composite z-score [6] | composite z-score [7] | composite z-score [8] | composite z-score [9] | composite z-score [10] | composite z-score [11] | z-score [12] | composite z-score [13] | composite z-score [14] | composite z-score [15] | composite z-score [16] | composite z-score [17] | composite z-score [18] | composite z-score [19] | composite z-score [20]
1 | Cc1ccc(S(=O)(=O)N[C@H]2COC(=O)[C@@H](Cc3ccccc3)NC(=O)[C@@H](C)COC(=O)CC=C[C@@H]2C)cc1 | -0.218 and 0.304 | -0.483 and -0.332 | -0.803 and -0.645 | 0.565 (inactive) and -0.0193 (inactive) | 0.117 and 0.435 | -0.0808 and -0.0049 | 0.513 and 0.282 | 0.87 and 0.533 | 0.871 and 0.895 | 0.657 and 0.0736 | -1.28 and 0.123 | 1.41 and -1.89 | 0.839 and 0.546 | -0.233 and -0.354 | -0.372 and -0.879 | -0.1 and -0.0912 | 0.0494 and -0.138 | -0.122 and -0.038 | 0.15 and -0.0849 | 0.423 and -0.1
2 | CCOC(=O)C[C@H]1[C@H](OC(=O)c2ccccc2-c2ccccc2)[C@@H](NC(=O)Cc2ccc(OC)cc2)c2cc(OCCCO)ccc2N1C(=O)c1ccc2ccccc2n1 | 0.108 and 0.154 | -0.114 and 0.575 | 0.0078 and 0.468 | -0.472 (inactive) and -0.891 (inactive) | 0.43 and 0.682 | 0.0554 and 0.185 | 0.219 and -0.108 | 0.0539 and 0.0407 | 0.404 and 0.209 | 0.773 and 0.105 | 0.005 and 0.188 | -1.38 and -0.367 | 0.417 and 0.0866 | 0.174 and 1.45 | 0.141 and 0.318 | 0.0031 and 0.0512 | -0.0681 and -0.0146 | 0.0926 and -0.111 | 0.032 and 0.747 | 0.572 and 0.924
3 | C=C[C@H](OC)[C@@H](O)c1ccc(OCCO)cc1 | 0.972 and 1.8 | -0.458 and -0.428 | 0.915 and 0.789 | -0.957 (inactive) and -0.233 (inactive) | -1.07 and -0.623 | -1.69 and -0.885 | -2.13 and -1.16 | -1.95 and -1.72 | -1.55 and -0.654 | -0.731 and -1.25 | -1.76 and -0.748 | -0.142 and 1.09 | -1.51 and -1.36 | -1.51 and -0.219 | -0.045 and -0.319 | -0.262 and -0.213 | -0.276 and -0.221 | -0.674 and -0.402 | 0.376 and -0.199 | -1.55 and -1.04
4 | COC(=O)[C@@]1(Cc2ccccc2)[C@H]2c3cc(C(=O)N(C)C)n(Cc4ccc(C)c(F)c4F)c3C[C@H]2CN1C(=O)c1ccccc1 | 1.07 and 0.37 | 1.39 and 0.861 | 1.31 and 1.05 | -2.38 (inactive) and -2.61 (inactive) | 0.365 and 1.01 | 0.22 and 1.32 | -0.542 and 0.652 | -0.0958 and 1.42 | -1.07 and 0.472 | 0.885 and 1.09 | 1.41 and 1.38 | -3.76 and -2.08 | -0.301 and 0.288 | 1.46 and 2.22 | 0.818 and 1.11 | 0.208 and 0.822 | 1.91 and -0.279 | 0.782 and 0.365 | 2.24 and 0.536 | 0.226 and 1.1
5 | C=CC[C@@H](O)c1ccc(O)c(F)c1 | 0.358 and 0.514 | -0.388 and -0.293 | 0.92 and 0.751 | -0.55 (inactive) and -1.23 (inactive) | -1.38 and -0.756 | -1.43 and -0.85 | -1.81 and -1.65 | -2.63 and -1.02 | -1.95 and -0.898 | -2.07 and -0.334 | -0.612 and -0.685 | -0.947 and 0.848 | -2.46 and -1.47 | -0.75 and -1.41 | 0.0576 and -0.0804 | -0.0399 and -0.278 | -0.332 and -0.124 | -0.116 and -0.62 | -0.635 and -0.47 | -1.9 and -2.33
6 | C[N+](C)(C)CCCCNC(=O)[C@H]1C[C@H]2C(=O)N[C@@H](CCCC[N+](C)(C)C)C(=O)N2[C@H]1c1ccc(O)cc1 | 1.3 and 1.94 | -0.237 and -0.18 | -0.904 and -0.983 | 0.411 (inactive) and -1.57 (inactive) | 1.56 and 1.47 | 1.31 and 0.668 | 1.16 and 0.868 | 1.44 and 1.34 | 2.03 and 1.92 | 1.02 and 0.383 | 1.29 and 0.0427 | -0.999 and 0.723 | 1.41 and 1.47 | -0.0061 and -1.63 | -0.426 and -1.34 | -0.0685 and -0.0643 | -0.0011 and -0.0709 | 0.0416 and -0.7 | 0.699 and 0.0645 | 0.0509 and -0.801
7 | C=CCN(CCCC)C(=O)C1N(c2c(Cl)cccc2CO)C(=O)C2C(C(=O)O)C3C=CC21O3 (stereo not given) | 0.934 and -0.194 | 0.0215 and -0.0881 | 1.08 and 0.748 | -0.786 (inactive) and -0.929 (inactive) | -0.613 and -1.38 | -2.1 and -0.938 | -1.71 and -1.18 | -2.37 and -1.28 | -2.46 and -2.71 | -1.41 and -0.0137 | -1.84 and 0.389 | -0.325 and -0.567 | -3.23 and -2.18 | -0.623 and -0.783 | 0.713 and -0.0889 | -0.144 and -0.0894 | 0.151 and -0.279 | 0.0107 and 0.242 | -0.529 and -0.927 | -0.406 and -1.31
8 | CCCCCN1CC=CC23O[C@@H]4C=CCCOC(=O)C4[C@H]2C(=O)N(C(C)CO)[C@@H]3C1=O (stereo not given in full) | 1.83 and 0.878 | -1.21 and 0.263 | -0.532 and 0.779 | 0.691 (inactive) and 0.361 (inactive) | 0.0253 and -0.6 | 0.375 and -0.449 | -0.655 and -0.706 | 0.164 and -0.32 | -0.057 and -0.695 | -0.131 and 0.537 | 0.439 and 1.12 | -1.79 and 1.05 | -0.151 and -0.907 | -0.858 and 0.167 | -0.707 and -0.806 | -0.357 and -0.28 | -0.223 and -0.0035 | -0.789 and -0.301 | -0.759 and 2.57 | -0.342 and 0.335
9 | C=CCN(C(=O)C1N(CCCCCCO)C(=O)C2C(C(=O)O)C3C=CC21O3)C(C)(C)C (stereo not given) | 2.09 and 0.74 | -0.164 and -0.432 | 0.991 and 1.09 | 0.717 (inactive) and 1.5 (inactive) | -2.17 and -2.31 | -1.18 and -1.05 | -2.13 and -1.6 | -2.45 and -1.52 | -3.24 and -3.14 | -3.68 and -2.77 | -1.46 and -0.783 | 0.31 and -0.387 | -3.98 and -3.63 | -0.332 and -0.397 | 0.915 and 0.825 | -0.348 and -0.364 | -0.221 and -0.123 | -0.176 and 0.338 | -1.85 and -0.489 | -1.42 and -1.95
